In PubChem BioAssay (NCI):
Compounds without any hit were thinned out: in the full panel of roughly 83,000, 20% have a hit.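 Each cell line was grown in a 96-well plate and treated with one concentration of compound for 48 hours. Values below 10 were considered active.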 Unmarked numbers belong to inactive results. The source made the active and inactive calls.

What was measured:
Assay in all cases: NCI-60 one-dose screen, 48 h (100 = growth as untreated, 0 = no growth, -100 = all killed)
Details in all cases: 10 µM unless noted
SK-MEL-2 melanoma = system: SK-MEL-2 melanoma
EKVX NSCLC = system: EKVX NSCLC
SN12C renal = system: SN12C renal
UO-31 renal = system: UO-31 renal
TK-10 renal = system: TK-10 renal
ACHN renal = system: ACHN renal
CAKI-1 renal = system: CAKI-1 renal
A498 renal = system: A498 renal
CCRF-CEM leukemia = system: CCRF-CEM leukemia
MOLT-4 leukemia = system: MOLT-4 leukemia
SR leukemia = system: SR leukemia
RPMI-8226 leukemia = system: RPMI-8226 leukemia
OVCAR-8 ovarian = system: OVCAR-8 ovarian
OVCAR-5 ovarian = system: OVCAR-5 ovarian
OVCAR-4 ovarian = system: OVCAR-4 ovarian
SK-OV-3 ovarian = system: SK-OV-3 ovarian
IGROV1 ovarian = system: IGROV1 ovarian
OVCAR-3 ovarian = system: OVCAR-3 ovarian
HS 578T breast = system: HS 578T breast
NCI/ADR-RES ovarian = system: NCI/ADR-RES ovarian

SMILES	growth (SK-MEL-2 melanoma)	growth (EKVX NSCLC) [%]	growth (SN12C renal)	growth (UO-31 renal)	growth (TK-10 renal)	growth (ACHN renal)	growth (CAKI-1 renal)	growth (A498 renal)	growth (CCRF-CEM leukemia)	growth (MOLT-4 leukemia)	growth (SR leukemia)	growth (RPMI-8226 leukemia)	growth (OVCAR-8 ovarian)	growth (OVCAR-5 ovarian)	growth (OVCAR-4 ovarian)	growth (SK-OV-3 ovarian) [%]	growth (IGROV1 ovarian)	growth (OVCAR-3 ovarian)	growth (HS 578T breast)	growth (NCI/ADR-RES ovarian)
O=C(Nc1ncc(Cc2ccccc2)s1)c1cc(-c2ccccc2)nc2ccccc12	105%	98.1	104%	78.7%	98.1%	99.4%	93.7%	103%	95.4%	95.6%	105%	95.7%	98.4%	98.6%	108%	96.7	87.3%	104%	92.6%	87.8%
C=C(CNCCO)[C@@H]1CC[C@]2(CO)CC[C@]3(C)[C@H](CC[C@@H]4[C@@]5(C)CCC(NCCO)C(C)(C)[C@@H]5CC[C@]43C)[C@@H]12 (stereo not given in full)	96.1%	82.4	89.1%	65.2%	92.7%	95.9%	72.2%	75.3%	39.2%	39.9%	-22.9% (active)	36.8%	75.8%	90.6%	77.1%	94.6	80.4%	80%	78.2%	95%
CCC(=C(c1ccc(OCCN(CC)CC)cc1)c1ccc(OCCN(CC)CC)cc1)c1ccc(Cl)cc1	-44.9% (active)	77.1	-77% (active)	-81.2% (active)	-79.3% (active)	-90.2% (active)	-89.4% (active)	43.3%	-65.3% (active)	-60.1% (active)	-39.7% (active)	-48.5% (active)	-49.8% (active)	-52.8% (active)	-38.9% (active)	55.4	-78.6% (active)	-72.2% (active)	-44.3% (active)	-33.1% (active)
COc1ccc(/C=N\NC(=O)c2ccc3nc(-c4ccc(Cl)cc4)[nH]c3c2)cc1	64.1%	29.4	6.24% (active)	81.9%	39.1%	21.9%	60.5%	66.6%	65.3%	68.2%	0.647% (active)	59.2%	31.3%	77.3%	-30.6% (active)	72.3	14.6%	20.1%	32.3%	73.6%
Cc1ccc2c(n1)C[C@H](C(C)(C)O)CC[C@H]2C	99.9%	92.4	98.4%	90.6%	97.5%	102%	92.8%	98.1%	106%	103%	107%	110%	101%	94.7%	99.6%	99.1	104%	113%	111%	104%
N#C/C(=C\c1cccc2cnccc12)N1N=NC2C=CC=CC21 (stereo not given)	61.3%	40.4	30.7%	27.2%	55.6%	19.2%	27%	38.5%	10.2%	31.7%	26.3%	18.8%	42.9%	51.8%	25.2%	86.1	27.9%	6.92% (active)	24.2%	42.7%
CN(C)CC1C(=O)O[C@H]2[C@H]1CC/C(COC(=O)NCc1ccc(Cn3c(=O)sn(CCCI)c3=O)cc1)=C\CC[C@@]1(C)O[C@@H]21 (stereo not given in full)	63.3%	89.7	18.9%	1.41% (active)	-63.3% (active)	-48.8% (active)	-63.8% (active)	105%	-10.1% (active)	-1.36% (active)	-28.6% (active)	-29.7% (active)	-68.2% (active)	105%	6.44% (active)	99.5	-81.8% (active)	-96.4% (active)	82.5%	98.8%
Nc1ncc(-c2ccc3ncnc(N4CCc5cc(F)c(Cl)cc54)c3c2)cn1	66.7%	15.7	26%	14.4%	21.8%	20.5%	15.7%	-29.5% (active)	22%	17.3%	36.5%	20.8%	45.4%	27%	54.6%	29.4	9.49% (active)	37.9%	13.2%	50.4%
CC(=O)OCCOc1cc(Cl)c(Cl)cc1Cl	89.9%	78.4	102%	89.1%	106%	103%	96.5%	82.8%	-63.4% (active)	107%	97.2%	93.3%	103%	90.6%	108%	107	130%	118%	103%	105%
OC1CSSC1Cn1cnc2c(Nc3ccc(F)c(Cl)c3)ncnc21 (stereo not given)	93.3%	58.5	98.9%	44%	96.1%	98.1%	105%	103%	29.6%	-27.1% (active)	3.55% (active)	55.7%	96.5%	115%	91.4%	107	93.2%	68.5%	103%	93.3%
COc1cc(C)cc(-c2c(-c3cc(N4CC(O)C4)nc(-c4cccnc4)n3)cnn2C)c1	113%	91.7	77.8%	76.7%	99.5%	66.5%	94.5%	72.8%	78.9%	94.6%	88.3%	77.7%	92.7%	99.9%	88.7%	118	120%	101%	80.5%	83.1%
Cc1c(CC(=O)Nc2ccccc2)nnn1-c1ccccc1	107%	104	108%	88.2%	101%	109%	97.5%	108%	105%	99.7%	103%	103%	105%	108%	115%	110	106%	115%	102%	99.5%
C=C1CC[C@@H]2[C@](C)(COC(C)=O)[C@H](OC(C)=O)CC[C@@]2(C)[C@@H]1CC(Nc1ccc(S(=O)(=O)Nc2nccc(C)n2)cc1)C1=CCOC1=O (stereo not given in full)	40.1%	79.2	25.1%	33.4%	83%	-37.2% (active)	61.4%	96.8%	-19.2% (active)	-1.85% (active)	0.793% (active)	-5.56% (active)	10.5%	26.9%	32.3%	101	25.8%	-45% (active)	68.6%	20.9%
c1ccc2[nH]c(-c3ccc(-c4nccc5c4[nH]c4ccccc45)cc3)nc2c1	47.3%	81.2	60.9%	89.2%	73.5%	71.7%	81.9%	68.7%	11.1%	77.1%	-4.29% (active)	61.1%	16.5%	129%	23%	104	94.5%	-24.2% (active)	73.7%	62.6%
FC(F)(F)c1cc(N2CCCCC2)nc(NCCCNc2ccnc3cc(Cl)ccc23)n1	64.9%	48.3	69.1%	46.8%	63.6%	65.8%	60.7%	47.8%	54%	40%	-4.99% (active)	39.9%	66.2%	87.6%	43.4%	72.1	60%	54.8%	74.7%	44.9%
